# In the library only some 1.7% were active in any assay of this set; here they are far more common.
# GLP1R cytotox = cytotoxicity in counter-screen for GLP-1R inverse agonists; actives 0.13% (n = 410,000); AID 624418; Potency, µM (top dose mostly 38.3 µM), inactives show top-dose activity change, negative = inhibition, actives largely listed as inhibitors; HEK293 cAMP-luciferase reporter cells, luminescence, 24 h;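 also: loss of luciferase light is scored as toxicity; % is scaled to controls: 0 for no effect and ±100 for the full control effect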
#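 Luminescence readout: signal drop marks cytotoxicity. Plated cells grew 12 h at 37 °C, 5% CO2, received 23 nL compound for 24 h, then got luciferase reagent, read after 12 min at RT.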
# GLP-1R agonist = GLP-1 receptor (human) agonism; P43220; HEK293 GLP-1R CRE-luciferase, luminescence, 4-6 h; cells express a hypersensitive GLP-1R form; Potency, µM (doses to about 45.6 µM), for inactives: top-dose activation, actives largely listed as activators; actives 0.007% (n = 380,000); also: % of control where 0% means no effect
# Target sequence (P43220 whole entry, looked up): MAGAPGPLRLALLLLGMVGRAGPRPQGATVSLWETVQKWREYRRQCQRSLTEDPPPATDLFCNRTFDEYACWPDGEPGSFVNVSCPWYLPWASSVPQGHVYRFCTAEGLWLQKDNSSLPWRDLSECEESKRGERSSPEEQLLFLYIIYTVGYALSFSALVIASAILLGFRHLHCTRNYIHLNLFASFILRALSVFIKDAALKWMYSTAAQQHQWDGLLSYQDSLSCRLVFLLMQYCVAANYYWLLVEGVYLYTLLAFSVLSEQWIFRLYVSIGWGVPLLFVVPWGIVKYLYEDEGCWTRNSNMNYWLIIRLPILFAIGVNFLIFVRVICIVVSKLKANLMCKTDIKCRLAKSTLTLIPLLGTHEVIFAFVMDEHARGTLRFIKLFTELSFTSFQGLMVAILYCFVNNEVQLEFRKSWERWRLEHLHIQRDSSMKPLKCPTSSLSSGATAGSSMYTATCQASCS
# GLP-1R inv ag = acts as inverse agonist at human GLP-1 receptor; P43220; HEK293 GLP-1R CRE-luciferase, luminescence, 24 h; GLP-1R form is constitutively active; Potency, µM (series often up to 38.3 µM), without a hit: top-dose activity change, negative = inhibition, usual class: inhibitors; actives 1.6% (n = 410,000); also: % is scaled to controls: 0 for no effect and ±100 for the full control effect; nearly all actives have a fitted effect of over 55% in size
#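 Using stably transfected HEK293 (constitutively active GLP-1R, cAMP-luciferase reporter), compounds were incubated 24 hr and luciferase measured by luminescence.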
# PTHR1 ag = PTHR1 (human) receptor agonism; Q03431; HEK293 GP2 PTHR1 cells, GloSensor cAMP luminescence, 1 h; Potency, µM (top dose mostly 115 µM), inactives show at the highest dose activation, actives largely listed as activators; actives 0.075% (n = 410,000); AID 743266; also: nearly all actives have a fitted effect of over 55% in size
#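 HEK-293-derived GP2 cells expressing PTHR1 and a GloSensor cAMP reporter, 3,000/well, plated overnight, given luciferin plus IBMX (each 0.5 mM as added) for 1 h at 37 °C, then compound for 1 h at 37 °C. Luminescence was read after 15 min at room temperature.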
# Numbers without * were called inactive; i = inactive; ? = inconclusive; / = no result shown; [ ] = dose if it differs, or a comment. Calls follow the shape of the dose curve; as a rule, active = well fitted curve in the direction sought with a large enough effect; inconclusive = small, poorly fitted or top-dose-only effect, or another doubt; inactive = no such curve, though single readings can be large; an effect the other way counts as inactive or inconclusive. Potency is read from the fitted curve at half-maximal effect.
SMILES,GLP1R cytotox,GLP-1R agonist,GLP-1R inv ag,PTHR1 ag
O=C(Nc1ccccc1Oc1ccccc1)c1cc([N+](=O)[O-])ccc1Cl,3.7%,12.0%,4.47µM*,i
Cc1occc1C(=O)N1CCN(C(c2ccccc2)c2ccccc2)CC1,5.0%,-13.1%,?,i
COc1ccccc1N1CCN(S(=O)(=O)c2ccc3c(c2)NC(=O)C(C)S3)CC1 (configuration not stated),-5.0%,5.2%,10µM*,-85.0%
COc1ccc(CNC(=O)[C@]2(C)CCC[C@@]3(C)C4CC[C@@]5(C)C[C@]4(CCC32)CC5=O)cc1 (some centres not stated),-12.4%,-1.6%,10µM*,-46.6%
CNS(=O)(=O)c1cn(CC(=O)Nc2ccc(OC)cc2OC)cc1S(=O)(=O)NC,-0.7%,/,1.3%,i
Cc1ccc(Nc2nc(-c3cccs3)cs2)nc1,-22.0%,-4.9%,3.55µM*,-20.2%
N#CC(c1ccccc1)C(CC(=NO)c1ccccc1)c1ccccc1 (configuration not stated),-2.9%,-5.6%,8.91µM*,-31.7%
O=C1N/C(=N\N=C\c2ccco2)SC1Cc1ccccc1[N+](=O)[O-] (configuration not stated),3.98µM*,-6.2%,7.08µM*,-15.7%
O=C(N/N=C/c1ccc(C(F)(F)F)cc1)c1ccc(O)cc1,-21.2%,15.7%,?,-10.6%
Cc1ccc(C)c(Cn2nnc(C(=O)NCc3ccc(Cl)cc3Cl)c2N)c1,4.7%,/,4.5%,-11.7%
O=C(NC(=S)Nc1ccccc1N1CCOCC1)c1cccc([N+](=O)[O-])c1,?,17.2%,3.55µM*,-11.1%
CCNC(=O)[C@@H]1CCCN1C(=O)[C@H](CCCN=C(N)N)NC(=O)[C@H](CC(C)C)NC(=O)[C@@H](Cc1c[nH]c2ccccc12)NC(=O)[C@H](Cc1ccc(O)cc1)NC(=O)[C@H](CO)NC(=O)[C@H](Cc1c[nH]c2ccccc12)NC(=O)[C@H](Cc1cnc[nH]1)NC(=O)[C@@H]1CCC(=O)N1,/,-5.5%,/,/
Cc1cc(Cl)ccc1NC(=O)NC1CCN(S(=O)(=O)c2ccc(F)cc2)CC1,?,-5.0%,6.31µM*,-36.8%
COc1ccc(CCNC(=O)Cn2c(C)c3cnn(-c4ccccc4)c(=O)c3c2C)cc1OC,2.7%,/,7.4%,i
C=CCn1c(-c2csc(-c3ccccc3)n2)n[nH]c1=S,11.2µM*,6.6%,?,i
Cc1cc(C(=O)N[C@H](c2ccccc2)[C@@]2(C)C[C@@H]2[C@@H](C)C(=O)Nc2ccc3ccccc3c2)n(C)n1,-20.6%,11.2%,10µM*,-56.1%
CC(C)(C)Sc1ccc2nc3c(n2c1)CCCC3,?,?,10µM*,-19.1%
COC(=O)c1ccccc1NC(=O)Cn1nc(C(F)(F)F)c2c1CCCC2,1.0%,/,11.2µM*,-85.4%
C=C1/C(=C\C=C2/CCC[C@@]3(C)[C@@H]([C@H](C)OCCC(C)(C)O)CC[C@@H]23)C[C@@H](O)C[C@@H]1O,/,1.4%,/,/
CCOC(=O)c1c(C)n(-c2ccccc2)c2ccc(OC(=O)c3ccccc3NC(=O)C(C)(C)C)cc12,?,/,?,-47.0%
O=C(CC1C(=O)N(c2ccccc2)C(=O)N1CCC1=CCCCC1)Nc1ccc(F)cc1 (configuration not stated),-16.0%,/,10µM*,i
CCOC(=O)c1cnc(-n2nc(C)cc2C)nc1Nc1ccc(C)cc1,?,0.1%,?,i
CCN1CCN(c2ccc(NC(=O)c3ccc([N+](=O)[O-])o3)cc2Cl)CC1,5.62µM*,-2.9%,6.0%,-16.8%
O=C(COc1cccc(OC(F)F)c1)Nc1ccc(SC(F)F)cc1,3.0%,9.4%,10µM*,-8.7%[57.5 µM]
Cc1ccnc2c1ccc1cccnc12,1.58µM*,3.9%,?,-23.8%
SMILES,GLP1R cytotox,GLP-1R agonist,GLP-1R inv ag,PTHR1 ag
Cc1ccc(-n2ncc(C(=O)Nc3ccc(Cl)cc3)c2C2CCNCC2)cc1C,?,0.1%,-27.0%,i
CSc1cc(-c2ccccc2)n(C)c(=O)c1C#N,0.6%,18.6%,-26.4%,i
C[C@@H](C(=O)Nc1ccc2ccccc2c1)[C@H]1C[C@]1(C)[C@H](NC(=O)OCc1ccccc1)c1ccccc1,-31.0%,-4.5%,?,-18.0%
CC1=C(C(=O)OC(C)(C)C)C(c2cccc3ccccc23)NC(=O)N1 (configuration not stated),-0.5%,4.2%,-4.2%,i
CCCCCCCCN1C(=O)[C@H](CC(=O)NCCc2ccccc2OC)C[C@@]2(C(=O)OCC)CCC=C12,-13.7%,/,12.6µM*,-7.1%
C=CS(=O)(=O)N(Cc1ccc(Cl)c(Cl)c1)C[C@@H](O)CO,?,3.2%,6.31µM*,i
CCc1ccc(NC(=O)CN2CCCN(S(=O)(=O)c3ccc(F)cc3)CC2)cc1,7.5%,5.4%,5.01µM*,-29.8%
Cc1ccsc1CCN1C(=O)N(c2ccccc2)C(=O)C1CC(=O)Nc1ccc(Cl)cc1 (configuration not stated),-21.3%,/,10µM*,-94.6%
O=C1C=CC(=C(c2ccc(O)cc2)c2ccc(O)cc2)C=C1,8.91µM*,-6.4%,5.62µM*,-95.0%
CCOCCCNC(=O)C(c1ccc(OC)cc1)N(Cc1cccs1)C(=O)c1ccc(NC(C)=O)cc1 (configuration not stated),-24.0%,/,-26.9%,-41.7%
CCN(CC)CCNc1ccc(C)c2sc3ccc(O)cc3c(=O)c12,?,-27.5%,10µM*,i
CC(C)Cn1nc(C(=O)N2CCc3ccccc32)c2ccccc2c1=O,5.6%,1.9%,11.2µM*,-17.5%
CCN1C(=O)C(CC(=O)NCCc2ccccc2)N(NC(=O)c2ccc(Br)cc2)C1=S (configuration not stated),-8.6%,-1.8%,10µM*,-5.7%
Cc1cc(C)c(NC(=O)CSc2nc3ccccc3c3nc(CCn4cncc4C)nn23)c(C)c1,-6.6%,/,19.2%,i
S=c1[nH]nc(C23CC4CC(CC(C4)C2)C3)n1Cc1ccco1,-28.6%,-7.6%,7.94µM*,-9.5%[57.5 µM]
CCCCC(=O)O[C@]1(C(=O)CO)CCC2C3CCC4=CC(=O)CCC4(C)C3C(O)CC21C (some centres not stated),/,-1.1%,/,/
CC(C)c1cnc2c(c1SCC(=O)Nc1ccccc1C(F)(F)F)c(=O)n(C)c(=O)n2C,-1.2%,/,2.4%,i
CN(C(=O)COC(=O)C12CC3CC(CC(Cl)(C3)C1)C2)C1(C#N)CCCCC1,-35.5%,-4.6%,12.6µM*,-42.6%
COc1ccc(-c2noc(CNS(=O)(=O)c3ccc(NC(C)=O)cc3)n2)cc1,5.4%,-4.5%,13.1%,25.7%
Cc1cc(C)cc(SCc2noc(C(=O)NCC3CC3)c2C(=O)NCC2CC2)c1,-3.1%,7.2%,8.91µM*,-26.0%
O=C(Nc1cnn(Cc2ccc(F)cc2)c1)C(c1ccccc1)c1ccccc1,-13.0%,-0.1%,4.47µM*,-48.7%

# High-throughput results as filed in PubChem BioAssay.
